These results are taken from PubChem BioAssay (NCI).

Among the test systems are NCI-H23 lung; NCI-H226 lung; NCI-H322M lung; NCI-H460 lung; HOP-92 NSCLC; NCI-H522 lung; A549/ATCC NSCLC; 786-0 renal; COLO 205 colon; DU-145 prostate; K-562 leukemia; MALME-3M melanoma; MDA-MB-231 breast; RXF 393 renal; SF-268 CNS; SF-295 CNS; SF-539 CNS; UACC-257 melanoma; M14 melanoma; HOP-62 NSCLC.
Assay in all cases: NCI-60 one-dose screen, 48 h (100 = growth as untreated, 0 = no growth, -100 = all killed)
Holding throughout (conditions): 10 µM unless noted

The structures appear in SMILES notation. This is part of a sample that, as a whole, favours compounds with a hit. Of some 83,000 tested, about 20% had one in any assay.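 A percent growth of 40 corresponds to 60% growth inhibition; 0 means no net growth; -100 means all cells died. Active threshold: below 10.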 Unmarked numbers belong to inactive results. Active and inactive are the calls of the source.

For the molecule `COc1ccc(S(=O)(=O)NCCNc2nccc(-c3c(-c4cccc(N)c4)nc4sccn34)n2)cc1`, the growth in the experiment with NCI-H23 lung was 103%; with NCI-H226 lung, 96.1%; with NCI-H322M lung it was 111%; in the experiment on NCI-H460 lung, 99.6%; with HOP-92 NSCLC, 96.2%; in the experiment on NCI-H522 lung, 91.2%. Further, the growth was 99.6% with A549/ATCC NSCLC; 99% in the experiment with 786-0 renal; 106% in the experiment with COLO 205 colon; 105% with DU-145 prostate; 88.9% in the experiment on K-562 leukemia; 101% with MALME-3M melanoma. Besides, the growth is 104% in the experiment with MDA-MB-231 breast; 107% with RXF 393 renal; 99.7% in the experiment with SF-268 CNS; 99.2% with SF-295 CNS; 110% in the experiment with SF-539 CNS; 102% in the experiment with UACC-257 melanoma. In addition, in the experiment on M14 melanoma, the growth is 102%.

For `O=c1ccc2cc3ccccc3cc2[nH]1`, the growth with NCI-H23 lung is 93.1%; in the experiment on NCI-H226 lung it was 94%; with NCI-H322M lung, 114%; in the experiment on NCI-H460 lung it was 93.8%; in the experiment with HOP-92 NSCLC, 84.8%; with NCI-H522 lung it was 98.8%. Further, the growth was 102% with A549/ATCC NSCLC; 103% with 786-0 renal; 121% with COLO 205 colon; 100% in the experiment with DU-145 prostate; 57.6% with K-562 leukemia; 112% in the experiment on MALME-3M melanoma. For the same molecule, the growth in the experiment with MDA-MB-231 breast is 101%; in the experiment with RXF 393 renal, 93.7%; in the experiment on SF-268 CNS it was 75.5%; in the experiment with SF-295 CNS it was 95.4%; in the experiment with UACC-257 melanoma, 96.5%; with M14 melanoma it was 101%.

In the case of `O=c1c2cccc3c(NC4CCCCC4)ccc(c32)c2nc3ccccc3n12`, the growth with NCI-H23 lung is 46%; with NCI-H226 lung, 72%; with NCI-H322M lung, 82.3%; in the experiment on HOP-62 NSCLC, 90.6%; with NCI-H460 lung, 34.7%; with HOP-92 NSCLC, 48.4%. The growth is 108% with 786-0 renal; 75.6% in the experiment with COLO 205 colon; 98.7% in the experiment with DU-145 prostate; 66.9% with K-562 leukemia; 96.1% in the experiment on MALME-3M melanoma; 82.3% with MDA-MB-231 breast. In addition, the growth is 112% with RXF 393 renal, 99.5% in the experiment with SF-268 CNS, 96.2% in the experiment on SF-539 CNS and 86.7% with M14 melanoma.

Take `CSc1nc(NCCO)c(C#N)c(-c2cccc(N)c2)n1`: the growth was 90.5% in the experiment with NCI-H23 lung; 92.8% with NCI-H226 lung; 97.6% in the experiment with NCI-H322M lung; 99.6% in the experiment on NCI-H460 lung; 95.7% in the experiment with HOP-92 NSCLC; 100% in the experiment with A549/ATCC NSCLC. Moreover, the growth in the experiment with 786-0 renal is 103%; with COLO 205 colon, 108%; in the experiment on DU-145 prostate it was 106%; in the experiment with K-562 leukemia it was 94.4%; in the experiment with MALME-3M melanoma, 101%; in the experiment on MDA-MB-231 breast, 86.4%. The growth with RXF 393 renal is 113%; in the experiment on SF-268 CNS, 96.2%; in the experiment with SF-295 CNS, 96.9%; with SF-539 CNS, 91.7%; with UACC-257 melanoma, 100%; in the experiment on M14 melanoma, 100%.

Consider `CC(C)(C)c1nn(-c2ccccc2)c2c1CC1(CN2Cc2ccc3c(c2)OCO3)C(=O)c2ccccc2C1=O`, for which the growth in the experiment on NCI-H23 lung was 106%; in the experiment on NCI-H226 lung, 110%; with NCI-H322M lung, 107%; with NCI-H460 lung it was 112%; in the experiment on HOP-92 NSCLC, 97.2%; in the experiment on NCI-H522 lung, 141%. In addition, the growth in the experiment on A549/ATCC NSCLC was 79.4%; in the experiment with 786-0 renal it was 98.4%; in the experiment on COLO 205 colon, 108%; in the experiment with DU-145 prostate it was 112%; with K-562 leukemia, 89.8%; with MALME-3M melanoma, 148%. The growth in the experiment with MDA-MB-231 breast is 94.6%; with RXF 393 renal, 93%; with SF-268 CNS, 111%; with SF-295 CNS, 106%; with UACC-257 melanoma, 104%; with M14 melanoma, 120%.

Take `O=C1/C(=C/c2ccc(Cl)cc2Cl)CN(S(=O)(=O)c2ccccc2)C/C1=C\c1ccc(Cl)cc1Cl`: the growth with NCI-H23 lung is -37.6% (active); with NCI-H226 lung it was 58.3%; in the experiment with NCI-H322M lung, -0.804% (active); with NCI-H460 lung it was -24.1% (active); in the experiment on HOP-92 NSCLC, -3.29% (active); with A549/ATCC NSCLC, 3.06% (active). Also, the growth with 786-0 renal is -81.2% (active); with COLO 205 colon, -15.9% (active); with DU-145 prostate, 9.52% (active); in the experiment with K-562 leukemia, 0.787% (active); in the experiment with MALME-3M melanoma, 36.8%; in the experiment with MDA-MB-231 breast it was -23.2% (active). The growth is -87% (active) with RXF 393 renal, 4.96% (active) in the experiment with SF-268 CNS, -54.1% (active) with SF-539 CNS and 20.5% in the experiment on M14 melanoma.

As for `CCC(=O)Oc1ccc(/C(=C(\C)c2ccccc2)c2ccc(OCCN(CC)CC)cc2)cc1`, the growth is 89.1% in the experiment with NCI-H23 lung; 95.8% in the experiment with NCI-H226 lung; 96.2% in the experiment with NCI-H322M lung; 80.9% in the experiment on NCI-H460 lung; 61% in the experiment on HOP-92 NSCLC; 73.5% with NCI-H522 lung. In addition, the growth is 84.9% in the experiment with A549/ATCC NSCLC; 70.1% in the experiment on 786-0 renal; 74.6% with COLO 205 colon; 102% with DU-145 prostate; 23% with K-562 leukemia; 80.3% with MALME-3M melanoma. Moreover, the growth in the experiment on MDA-MB-231 breast is 89.7%; in the experiment with RXF 393 renal, 93.4%; with SF-268 CNS, 85.5%; in the experiment with SF-295 CNS, 95.2%; in the experiment on SF-539 CNS, 76.9%; in the experiment on UACC-257 melanoma, 87.4%. Also, in the experiment on M14 melanoma, the growth was 69%.

On to `COc1cc(NCCCCN=C(N)NC(N)=NC(C)C)c2ncccc2c1`, for which the growth in the experiment with NCI-H23 lung is -31.5% (active); in the experiment on NCI-H226 lung, 94.3%; with NCI-H322M lung it was 33.6%; with NCI-H460 lung, 74.4%; with HOP-92 NSCLC it was 33.7%; in the experiment on A549/ATCC NSCLC it was 98.9%. Also, the growth in the experiment with 786-0 renal was 106%; with COLO 205 colon it was -18.5% (active); in the experiment on DU-145 prostate, 127%; in the experiment with K-562 leukemia, 39.1%; with MALME-3M melanoma it was -2.65% (active); in the experiment on MDA-MB-231 breast, 21.3%. For the same molecule, the growth is 154% with RXF 393 renal; 54.1% with SF-268 CNS; 113% in the experiment with SF-295 CNS; 78.1% in the experiment on SF-539 CNS; 25.2% with UACC-257 melanoma; 92.4% in the experiment with M14 melanoma.

`Cc1ccc2cnc(N)c(C#Cc3cncc(C(=O)Nc4ccc(CN5CCN(C)CC5)c(C(F)(F)F)c4)c3)c2c1`: the growth in the experiment with NCI-H23 lung is -63.8% (active); in the experiment on NCI-H226 lung it was -75.8% (active); in the experiment on NCI-H322M lung it was -97.2% (active); in the experiment on NCI-H460 lung, -78.8% (active); in the experiment on HOP-92 NSCLC, -80.9% (active); with NCI-H522 lung, -71% (active). Further, the growth in the experiment on A549/ATCC NSCLC was -79.4% (active); in the experiment on 786-0 renal, -79.6% (active); in the experiment on COLO 205 colon, -70.3% (active); in the experiment with DU-145 prostate, -95.8% (active); in the experiment on K-562 leukemia, -50.5% (active); with MALME-3M melanoma, -83.4% (active). The growth is -94.8% (active) in the experiment with MDA-MB-231 breast; -93% (active) with RXF 393 renal; -69% (active) in the experiment on SF-268 CNS; -87.2% (active) in the experiment with SF-295 CNS; -99.2% (active) in the experiment with SF-539 CNS; -64.7% (active) in the experiment on UACC-257 melanoma. For the same molecule, in the experiment with M14 melanoma, the growth was -62.2% (active).
